The source of these data is PubChem BioAssay (EPA / NIEHS).

The nature of assay [1]: TOX21_p53_BLA_p2_viability: Viability Assessment in the Tox21 HCT-116 p53 Agonism Beta-lactamase Assay, Phase 2 (AID 2283591).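 Further: compound exposure lasted 16 h at 37 °C; actives lower the ATP signal meaning cytotoxicity.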 The essentials: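 HCT-116 p53-bla cells (4000/well) rested 5 h at 37C, then received compounds in DMSO (217-fold dilution) for 16 h at 37C, 5% CO2. After the CCF4 read, CellTiter-Glo was added; ATP luminescence was read after 30 min at room temperature.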

Assay [2] concerns the target Cellular tumor antigen p53 (Homo sapiens) (UniProt P04637). In words: TOX21_p53_BLA_p2_ratio: Tox21 HCT-116 p53 Agonism Beta-lactamase Assay, Ratio, Phase 2 (AID 2283592). The essentials: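 Plated HCT116 p53-bla cells (4000/well) received compound after 5 h, then 16 h at 37C/5% CO2. CCF4-AM added, 2 h RT. Ratio of 460 to 530 nm emission taken as the p53 reporter signal.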

Assay [3] is described as follows: TOX21_p53_BLA_p3_viability: Viability Assessment in the Tox21 HCT-116 p53 Agonism Beta-lactamase Assay, Phase 3 (AID 2283593).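 Further: cells exposed to compound for 16 h before reading.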 In outline:
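HCT-116 cells (4000/well) rested 5 h at 37C, then got DMSO compounds by pin tool (217-fold dilution) for 16 h at 37C, 5% CO2. After the bla read, CellTiter-Glo was added and luminescence read at 30 min, room temperature.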

Assay [4] has as its target Cellular tumor antigen p53 (Homo sapiens) (UniProt P04637). In words: TOX21_p53_BLA_p3_ratio: Tox21 HCT-116 p53 Agonism Beta-lactamase Assay, Ratio, Phase 3 (AID 2283596). In outline: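 Cells were seeded at 4000/well, rested 5 h at 37C, then dosed with DMSO compound solutions (217-fold dilution) for 16 h. CCF4-AM substrate was loaded for 2 h at room temperature, and the 460/530 nm emission ratio was fitted for gain of signal versus DMSO.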

A short description of assay [5]: TOX21_p53_BLA_p4_viability: Viability Assessment in the Tox21 HCT-116 p53 Agonism Beta-lactamase Assay, Phase 4 (AID 2283597).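 Further: hits lower the luminescence signal meaning cytotoxicity.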 The essentials:
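Readout: ATP luminescence (CellTiter-Glo), measured 30 min after reagent addition at RT. The reagent followed a 2 h CCF4-AM incubation, and the cells had been exposed to compound for 16 h at 37C.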

Assay [6] deals with Cellular tumor antigen p53 (Homo sapiens) (UniProt P04637). In words: TOX21_p53_BLA_p5_ratio: Tox21 HCT-116 p53 Agonism Beta-lactamase Assay, Ratio, Phase 5 (AID 2283599). The essentials:
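HCT-116 cells carrying a p53-inducible beta-lactamase reporter were seeded at 4000 cells/well and dosed after 5 h with compound in DMSO (217-fold dilution). After 16 h at 37C, CCF4-AM substrate was added for 2 h, and the 460/530 nm emission ratio was scored as gain-of-signal versus DMSO.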

Assay [7] can be described thus: TOX21_p53_BLA_p5_viability: Viability Assessment in the Tox21 HCT-116 p53 Agonism Beta-lactamase Assay, Phase 5 (AID 2283600). In outline:
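Workflow: seed 4000 cells per well, wait 5 h, add compounds (DMSO, 217-fold dilution), incubate 16 h, load CCF4-AM 2 h, add CellTiter-Glo, read luminescence after 30 min.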

Assay [8] has as its target Cellular tumor antigen p53 (Homo sapiens) (UniProt P04637). In words: TOX21_p53_BLA_p4_ratio: Tox21 HCT-116 p53 Agonism Beta-lactamase Assay, Ratio, Phase 4 (AID 2283601). In outline:
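HCT116 cells carrying an inducible beta-lactamase reporter were plated at 4000 cells/well, rested 5 h, then exposed to compounds in DMSO (217-fold dilution) for 16 h at 37C. CCF4-AM substrate was loaded 2 h at room temperature; 460/530 nm emission ratio scored gain-of-signal versus DMSO.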

SMILES strings stand for the structures. Inconclusive results are not listed. The source made the active and inactive calls. How the source made its calls: active means hit-call score of the fitted dose curve at least 0.9, where 1 is the maximum; inconclusive means response in the unintended direction; inactive means score below 0.9.

Chain of Cellular tumor antigen p53 (Homo sapiens) (P04637 whole entry, looked up): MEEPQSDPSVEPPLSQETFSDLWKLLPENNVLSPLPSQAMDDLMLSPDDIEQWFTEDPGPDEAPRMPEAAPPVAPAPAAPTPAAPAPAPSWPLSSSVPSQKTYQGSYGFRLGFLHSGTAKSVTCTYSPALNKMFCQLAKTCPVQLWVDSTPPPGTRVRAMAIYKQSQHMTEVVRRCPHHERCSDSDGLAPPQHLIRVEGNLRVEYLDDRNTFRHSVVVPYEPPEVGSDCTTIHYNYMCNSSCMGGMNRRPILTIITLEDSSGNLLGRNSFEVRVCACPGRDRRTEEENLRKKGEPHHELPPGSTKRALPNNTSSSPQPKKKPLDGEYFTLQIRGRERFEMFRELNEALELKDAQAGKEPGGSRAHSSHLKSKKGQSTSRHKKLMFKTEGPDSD

Take `CN=C(N)NCCC[C@H](N)C(=O)O`: the compound was classed as inactive in assay [1], in assay [2], in assay [3], in assay [4], in assay [5] and in assay [6]. Further, the compound was classed as inactive in assay [7] and in assay [8].
With `C=CCNC(N)=S`, the compound was classed as inactive in assay [1], in assay [2], in assay [3], in assay [4], in assay [5] and in assay [6]. Also, the compound was classed as inactive in assay [7] and in assay [8].
Regarding `Cc1cccc(N(C)C(=S)Oc2ccc3c(c2)CCC3)c1`, the compound was called inactive in assay [1], in assay [2], in assay [3], in assay [4], in assay [5] and in assay [6]. The result in assay [7] and in assay [8] was inactive.
`CC1(C)S[C@@H]2[C@H](NC(=O)C(C(=O)O)c3ccccc3)C(=O)N2[C@H]1C(=O)O` (stereo not given in full): the outcome in assay [1], in assay [2], in assay [3], in assay [4], in assay [5] and in assay [6] was inactive. Also, the compound was called inactive in assay [7] and in assay [8].
Turning to `CCC(=O)O[C@]1(C(=O)CCl)[C@@H](C)C[C@H]2[C@@H]3C[C@H](F)C4=CC(=O)C=C[C@]4(C)[C@@]3(F)[C@@H](O)C[C@@]21C`, the result in assay [1], in assay [2], in assay [3], in assay [4], in assay [5] and in assay [6] was inactive. In addition, the result in assay [7] and in assay [8] was inactive.
With `Cn1c(O)c(N=NC(N)=S)c2ccccc21`, the compound was classed as inactive in assay [1], in assay [2], in assay [3], in assay [4], in assay [5] and in assay [6]. The compound was called inactive in assay [7] and in assay [8].
In general, AC50 refers to the concentration giving half of the maximal activity seen. Regarding `Cc1c(C(=O)NN2CCCCC2)nn(-c2ccc(Cl)cc2Cl)c1-c1ccc(Cl)cc1`, the AC50 was 28.3 µM (active) in assay [1]; 23 µM (active) in assay [3]; 21.4 µM (active) in assay [5]; 37.8 µM (active) in assay [6]; 23 µM (active) in assay [7]. Further, the outcome in assay [2], in assay [4] and in assay [8] was inactive.
As to `CC(C)(O)c1ccccc1CC[C@@H](SCC1(CC(=O)O)CC1)c1cccc(/C=C/c2ccc3ccc(Cl)cc3n2)c1`, the concentration at half-maximal activity (AC50) in assay [1] was 18.2 µM (active); in assay [3], 19.4 µM (active); in assay [4], 33.8 µM (active); in assay [5], 15.1 µM (active); in assay [6] it was 17.6 µM (active); in assay [7] it was 14.5 µM (active). Also, the half-maximal activity concentration (AC50) in assay [8] was 18.8 µM (active). Further, the outcome in assay [2] was inactive.
Take `Cc1cc(Br)ccc1NC(=O)CCl`: the AC50 in assay [1] is 69.3 µM (active); in assay [2], 23.2 µM (active); in assay [3], 46.1 µM (active); in assay [4], 13.3 µM (active); in assay [5], 58.3 µM (active); in assay [6] it was 13.3 µM (active). Further, the AC50 in assay [7] was 46.1 µM (active); in assay [8], 25.3 µM (active).
Regarding `CCN(CC)CCOc1ccc(-c2nc3cc(Cl)ccc3s2)cc1`, the AC50 in assay [1] was 44.8 µM (active); in assay [5], 36.3 µM (active). Further, the outcome in assay [2], in assay [3], in assay [4], in assay [6], in assay [7] and in assay [8] was inactive.
For `C=C1/C(=C\C=C2/CCC[C@]3(C)[C@@H]([C@H](C)CCCC(C)C)CC[C@@H]23)C[C@@H](O)C[C@@H]1O`, the compound was called inactive in assay [1], in assay [5], in assay [6], in assay [7] and in assay [8]. Further, the AC50 in assay [2] is 20.7 µM (active); in assay [3], 37.1 µM (active); in assay [4], 40 µM (active).
Consider `O=C1c2ccccc2C(=O)C1c1ccc2ccccc2n1`, for which the result in assay [1], in assay [2], in assay [3], in assay [4], in assay [5] and in assay [6] was inactive. Besides, the outcome in assay [7] and in assay [8] was inactive.
Regarding `N[C@@H](COP(=O)(O)O)C(=O)O`, the outcome in assay [1], in assay [2], in assay [3], in assay [4], in assay [5] and in assay [6] was inactive. In addition, the call in assay [7] and in assay [8] was inactive.
For `Cc1c(C)n(CCN(C)C)c2ccc(C(=O)OCCN(C)C)cc12`, the compound was classed as inactive in assay [1], in assay [2], in assay [3], in assay [4], in assay [5] and in assay [6]. Moreover, the compound was classed as inactive in assay [7]. The AC50 in assay [8] is 40.2 µM (active).
In the case of `O=C(Oc1cccc2cccnc12)c1ccccc1`, the compound was classed as inactive in assay [1], in assay [2], in assay [3], in assay [4], in assay [5] and in assay [6]. The call in assay [7] and in assay [8] was inactive.
In the case of `CCCCCCCCCCCC[n+]1ccc2ccccc2c1`, the AC50 was 33.6 µM (active) in assay [1]; 11 µM (active) in assay [2]; 35.9 µM (active) in assay [3]; 15 µM (active) in assay [4]; 23 µM (active) in assay [5]; 28.5 µM (active) in assay [6]. Moreover, the AC50 in assay [7] is 33.4 µM (active); in assay [8] it was 21.8 µM (active).
Regarding `Nc1cc(S(=O)(=O)O)cc2cc(S(=O)(=O)O)cc(O)c12`, the compound was classed as inactive in assay [1], in assay [2], in assay [3], in assay [4], in assay [5] and in assay [6]. Also, the compound was called inactive in assay [7] and in assay [8].
For the compound `O=C(CCCN1CCC(O)(c2ccc(Br)cc2)CC1)c1ccc(F)cc1`, the result in assay [1], in assay [2], in assay [3], in assay [4], in assay [5] and in assay [6] was inactive. The compound was classed as inactive in assay [7] and in assay [8].
Consider `O=C(O)C[C@H](NC(=O)OCc1ccccc1)C(=O)O`, for which the outcome in assay [1], in assay [2], in assay [3], in assay [4], in assay [5] and in assay [6] was inactive. The result in assay [7] and in assay [8] was inactive.
For `COc1cc(NC(C)CCCN)c2ncccc2c1` (stereo not given), the outcome in assay [1], in assay [2], in assay [3], in assay [4], in assay [5] and in assay [6] was inactive. The result in assay [7] and in assay [8] was inactive.
